Data: the supplement of paper PMC12636033
± gives the standard deviation of the averaged measurements. In all, about 33,000 sequences were measured (“E-score (rank enrichment, -0.5 to 0.5)”: median about -0.0075, highest 2% from about 0.23 on). The entries come from a sample that favours the highest values as a whole.

test system: WT Max(13-93) synthetic (M65Nle); assay: PBM 8-mer E-score (E-score (rank enrichment, -0.5 to 0.5)); higher = stronger preferential binding
Procedure: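 Protein binding microarray (universal PBM chip covering all 10-mers in fixed probe flanks) with chemically synthesized human Max(13-93) bHLH-LZ analogs (not full-length Max) bearing noncanonical residues (hArg, Tha, Aib, Nle at 65) and aromatic Cys staples. Read-out per 8-mer (and its reverse complement): E-score (rank-based enrichment, -0.5 to 0.5) and Z-score of median probe intensity.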

Row | Sequence | PBM 8-mer E-score
1 | AAGCGTTG | -0.0943 ± 0.073
2 | AACGTAAC | 0.192 ± 0.0073
3 | AACCATTG | 0.0448 ± 0.0034
4 | ACGTTAGG | 0.107 ± 0.099
5 | AAAACATG | 0.28 ± 0.024
6 | AACAACAA | 0.222 ± 0.06
7 | AAAACGTC | 0.0934 ± 0.022
8 | CATGACAA | 0.196 ± 0.036
9 | GTTTCCGA | 0.0231 ± 0.1
10 | CTATGTGC | 0.0889 ± 0.047
11 | ACCCAATG | -0.141 ± 0.067
12 | ATGACAAT | 0.264 ± 0.018
13 | AGGGTTCG | 0.0226 ± 0.091
14 | GCCGATAA | 0.032 ± 0.051
15 | CACGCGAC | 0.271 ± 0.066
16 | ATGATGAG | 0.0781 ± 0.012
17 | AAATCCAT | 0.2404 ± 0.0018
18 | CCAACCGG | -0.267 ± 0.0078
19 | ACATACAT | 0.26 ± 0.042
20 | CAAGACAA | 0.123 ± 0.084
21 | ACGATATG | 0.0765 ± 0.093
22 | ATCCACAG | 0.0193 ± 0.067

Row | Sequence | PBM 8-mer E-score
23 | AATGATAT | 0.257 ± 0.086
24 | CAATCTCA | 8e-05 ± 0.15
25 | GCATGTGA | 0.314 ± 0.013
26 | CATATAAA | 0.295 ± 0.098
27 | AGCTCGAT | -0.0955 ± 0.12
28 | CTATAAGA | 0.00621 ± 0.13
29 | GCACGTCC | -0.0119 ± 0.016
30 | CTAAATAA | 0.119 ± 0.1
31 | AAGTGTAG | 0.111 ± 0.079
32 | CCGTTTAC | 0.0331 ± 0.077
33 | AGGGGAAT | 0.0772 ± 0.04
34 | CGTGGTAA | 0.246 ± 0.1
35 | AAAATATG | 0.21 ± 0.0022
36 | CGATATAC | 0.0759 ± 0.16
37 | AAATGACC | 0.0445 ± 0.18
38 | AAGAGTAA | 0.0887 ± 0.095
39 | GTATTTTA | 0.0179 ± 0.13
40 | AGTCGTTC | -0.143 ± 0.11
41 | CCCCTCCA | 0.186 ± 0.16
42 | AATGTGCG | 0.115 ± 0.0056
43 | TGTACGAA | 0.0875 ± 0.095
44 | GGCGACTA | -0.0354 ± 0.12

Row | Sequence | PBM 8-mer E-score
45 | AATTAATT | 0.262 ± 0.088
46 | CACGGTGC | 0.0526 ± 0.033
47 | ACACATAA | 0.214 ± 0.066
48 | AAATATGA | 0.261 ± 0.023
49 | ACATGTGC | 0.359 ± 0.0051
50 | CATCATAA | 0.168 ± 0.045
51 | CTTGATTA | 0.12 ± 0.025
52 | GTTCAGCA | 0.0207 ± 0.087
53 | ATATAGTC | 0.107 ± 0.0014
54 | ATCGGTTG | -0.0382 ± 0.099
55 | CCGCACTC | -0.0409 ± 0.033
56 | AACATGTA | 0.23 ± 0.087
57 | AAACATGG | 0.2074 ± 0.0013
58 | AATGCATC | 0.163 ± 0.044
59 | ACAGAACG | -0.0169 ± 0.0023
60 | CCATATAA | 0.174 ± 0.02
61 | ATGCACAC | 0.239 ± 0.079
62 | AATACCAT | 0.239 ± 0.0086
63 | ATTAATTG | 0.128 ± 0.089
64 | GGTGTAGA | 0.0276 ± 0.032
65 | ATCATTTG | 0.0683 ± 0.013
66 | CATAACCA | 0.165 ± 0.033

Row | Sequence | PBM 8-mer E-score
67 | ACAATGAT | 0.241 ± 0.024
68 | CCGCTTCG | -0.0665 ± 0.16
69 | AAGATACT | 0.0763 ± 0.011
70 | TAAAAAAA | 0.123 ± 0.0092
71 | CACGCGCG | 0.224 ± 0.034
72 | GTGTGTAA | 0.0936 ± 0.013
73 | ATGATGTA | 0.197 ± 0.047
74 | AATATACA | 0.246 ± 0.052
75 | CTGTGGAC | 0.0601 ± 0.14
76 | CGATTAGC | -0.18 ± 0.11
77 | AATCATTA | 0.223 ± 0.072
78 | AAGGTCGG | -0.014 ± 0.081
79 | ATTTATAA | 0.241 ± 0.035
80 | CCTCGATA | -0.157 ± 0.014
81 | CCACGTGG | 0.4957 ± 0.00063
82 | CTTGGGAC | -0.183 ± 0.081
83 | GGTAAACA | 0.0182 ± 0.025
84 | CGACCGTA | -0.107 ± 0.19
85 | CATGTTGA | 0.256 ± 0.1
86 | AAACATGC | 0.248 ± 0.021
